Inconclusive results are not listed. Entries that show only a call come without a potency. Values without a mark were called inactive. Active and inactive are the calls of the source. The call rests on the fitted dose curve.
Test: cAMP Responsive Elements (CRE) small molecule agonists, cell-based qHTS assay (AID 1963590)
Conditions: CRE-bla HEK293T, beta-lactamase FRET ratio, 3 h; series mostly up to 92.4 µM
Excerpt: U.S. Tox21 Program National Center for Advancing Translational Sciences [NCATS] Division of Preclinical Innovation [DPI] U.S. Environmental Protection Agency [EPA] National Institutes of Environmental Health Sciences [NIEHS] National Toxicology Program [NTP] U.S. Food and Drug Administration [FDA] Tox21 Assay Overview: CREB (cyclic-AMP Responsive Element Binding Protein) is a cellular transcription factor. It binds to certain DNA sequences called cAMP Responsive Elements (CRE) and regulates the transcription of the genes. […] This cell line can be used to find agonists/antagonists of the cyclic AMP signaling pathway. The activation of the report gene under culture conditions can be detected by fluorescence intensity. This cell line has been used to screen the Tox21 10K compound library to identify agonists that induce oxidative stress.
Tox21 Assay Protocol Summary: CRE-bla Hek 293T cells were suspended in assay medium (DMEM containing 10% dialyzed FBS, 0.1 mM NEAA, 1 mM sodium pyruvate and 25 mM HEPES) and dispensed at 2,000 cells/5 uL /well into 1536-well black wall/clear bottom plates using a Multidrop Combi (ThermoFisher Scientific, Waltham, MA) dispenser. After the assay plates were incubated at 37 C/5% CO2 for 18 hrs, 23 nL of compounds dissolved in DMSO, positive controls or DMSO only was transferred to the assay plate by a pintool workstation (Kalypsys, San Diego, CA). After the plates were incubated at 37 C/5% CO2 for 3 hrs, 1 uL of LiveBLAzer B/G FRET substrate (Invitrogen, Carlsbad, CA) was added to each well using Bioraptr Flying Reagent Dispenser (FRD, Aurora Discovery, San Diego, CA). The plates were incubated at room temperature for 2 h.

Compound | Potency | activation
O=C1OC(=O)C2C3C=CC(C3)C12 (stereo not given) | inactive | 
COc1cc2c3cc1Oc1cc(ccc1O)C[C@@H]1c4c(cc(OC)c(O)c4Oc4ccc(cc4)C[C@@H]3N(C)CC2)CC[N+]1(C)C | inactive | 
O=C(O)c1cccc(C(=O)O)n1 | inactive | 
CC(C)C(=O)Nc1cccc(C(F)(F)F)c1 | inactive | 
CN1CCN(CC(=O)N2c3ccccc3C(=O)Nc3cccnc32)CC1 |  | -0.47% [at 8.39 µM]
CN(Cc1cc(Br)cc(Br)c1N)C1CCCCC1 | inactive | 
Nc1ccc(S(=O)(=O)NCc2ccccc2)cc1 | inactive | 
C=C(C)C(=O)OCC(C)(C)COC(=O)C(=C)C | inactive | 
CC(C)=CCC/C(C)=C\C#N | inactive | 
COc1ccc(C(C)=O)cc1 | inactive | 
CC(=O)O[C@@H]1C(=O)O[C@@H]2[C@H]1OC(=O)[C@@H]2OC(C)=O | inactive | 
O=C(CS)Nc1ccccc1 | inactive | 
CC=C(Cl)Cl | inactive | 
CN(C)C(=O)CNC(=O)Cc1ccccc1 | inactive | 
CC(C)(C)c1n[nH]c(=S)n(N)c1=O | inactive | 
Nc1ncnc2c1ncn2[C@H]1CC[C@@H](CO)O1 | inactive | 
O=[N+]([O-])c1cccc(I)c1 | inactive | 
CC(C)Cn1cnc2c(N)nc3ccccc3c21 |  | 3.84% [at 19 µM]
CC(C)(C)NCC(O)COc1ccc(NC(=O)NC2CCCCC2)cc1 (stereo not given) | inactive | 
CN(C)C/C=C(/c1ccc(Br)cc1)c1cccnc1 | inactive | 

Compound | Potency | activation
CN1C(=O)c2ccc([N+](=O)[O-])cc2C1=O | inactive | 
O=C(O)P(=O)(O)O | inactive | 
CC(=O)c1c(C)cc(C(C)(C)C)cc1C | inactive | 
O=CN1CCCCC1 | inactive | 
Cc1cccc2nccnc12 | inactive | 
CCOC(=O)[C@H](CCc1ccccc1)N[C@H]1CS[C@H](c2cccs2)CN(CC(=O)O)C1=O | inactive | 
CCN1CCCC1CNC(=O)c1cc(S(=O)(=O)CC)c(N)cc1OC (stereo not given) | inactive | 
Cc1ccc2c(c1)c1c3n2CCNC3CCC1 (stereo not given) | inactive | 
O=P(O)(O)C(O)(Cc1cccnc1)P(=O)(O)O | inactive | 
C=C(C)C(=O)OCCOCC | inactive | 
COC(C)(C)CCCC(C)CC=O (stereo not given) | inactive | 
CC(C)(C)NCCNC(C)(C)C | inactive | 
Brc1c2ccccc2cc2ccccc12 | inactive | 
N#CCc1ccc(Cl)cc1Cl | inactive | 
C[C@H]1O[C@H](O[C@H]2[C@H](O)[C@@H](O)[C@@H](O[C@H]3[C@H](O)[C@@H](O)[C@H](O)O[C@@H]3CO)O[C@@H]2CO)[C@H](O)[C@@H](O)[C@@H]1N[C@H]1C=C(CO)[C@@H](O)[C@H](O)[C@H]1O | inactive | 
CNC(=O)c1c(I)c(NC(=O)CCCCC(=O)Nc2c(I)c(C(=O)O)c(I)c(C(=O)NC)c2I)c(I)c(C(=O)O)c1I | inactive | 
COc1cccc([C@H](O)C2CCN(CCc3ccc(F)cc3)CC2)c1OC | inactive | 
CCOC(=O)c1ccccc1 | inactive | 
CCCCOC(=O)C(C)Oc1ccc(Oc2ccc(C(F)(F)F)cn2)cc1 (stereo not given) | inactive | 
CC(=O)C(C)=O | inactive | 
